# Assay results from PubChem BioAssay (EPA / NIEHS).
# Some compounds were tested as several samples or in several runs, with calls that do not always agree. The source made the active and inactive calls. How the source made its calls: active means hit-call score of the fitted dose curve at least 0.9, where 1 is the maximum; inactive means score below 0.9.
# Legend:
# [1] = read-out: TIMP metallopeptidase inhibitor 2 (TIMP2), TIMP2 (gene 7077); test: BSK_KF3CT_TIMP2: BioMAP Diversity Plus: KF3CT Assay for TIMP metallopeptidase inhibitor 2 (TIMP2) Biomarker Activity (AID 2283071); conditions: primary human keratinocytes with fibroblasts; actives raise or lower the signal
# Outline: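 Keratinocyte–fibroblast co-culture, 24 h exposure; TIMP-2 ELISA, DMSO-normalised bidirectional fit. Parallel SRB (0.1%, TCA-fixed, 560 nm) total-protein staining gauges cytotoxicity.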
# [2] = read-out: Transforming growth factor beta 1 (TGFb1), TGFB1 (gene 7040); test: BSK_KF3CT_TGFb1: BioMAP Diversity Plus: KF3CT Assay for Transforming growth factor beta 1 (TGFb1) Biomarker Activity (AID 2283072); conditions: primary human keratinocytes with fibroblasts; actives raise or lower the signal
# Outline: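 Signal changes in either direction, relative to DMSO, define activity here. TGF-b1 is read by ELISA from a human keratinocyte-fibroblast co-culture 24 h post-dose.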
# [3] = read-out: Matrix Metallopeptidase 9 (MMP9), MMP9 (gene 4318); test: BSK_KF3CT_MMP9: BioMAP Diversity Plus: KF3CT Assay for Matrix Metallopeptidase 9 (MMP9) Biomarker Activity (AID 2283074); conditions: primary human keratinocytes with fibroblasts; actives raise or lower the signal;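 on AC50: MMP9 protein level quantified by ELISA in the co-culture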
# Outline: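 Keratinocyte plus foreskin fibroblast human primary skin co-culture was dosed with chemical and MMP-9 was quantified by ELISA 24 h later. Bidirectional curve fitting used DMSO as negative control and activity baseline.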
# [4] = read-out: urokinase plasminogen activator (uPA), PLAU (gene 5328); test: BSK_KF3CT_uPA: BioMAP Diversity Plus: KF3CT Assay for urokinase plasminogen activator (uPA) Biomarker Activity (AID 2283075); conditions: primary human keratinocytes with fibroblasts; actives raise or lower the signal
# Outline: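 Human keratinocyte plus foreskin fibroblast primary co-culture exposed to chemical for 24 h. uPA levels were quantified by ELISA, and activity was fitted bidirectionally against a DMSO negative-control baseline.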
# [5] = read-out: CD40, CD40 (gene 958); test: BSK_LPS_CD40: BioMAP Diversity Plus: LPS Assay for CD40 Biomarker Activity (AID 2283076); conditions: primary human HUVEC with PBMC; actives raise or lower the signal
# Outline: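 Primary human umbilical vein endothelial cells co-cultured with peripheral blood mononuclear cells, LPS-stimulated, were dosed with chemical and read 24 h later. CD40 levels were measured by ELISA and fitted bidirectionally against DMSO as negative control and baseline.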
# [6] = read-out: E-selectin (Homo sapiens) (UniProt P16581); test: BSK_LPS_Eselectin: BioMAP Diversity Plus: LPS Assay for Eselectin Biomarker Activity (AID 2283077); conditions: primary human HUVEC with PBMC; actives raise or lower the signal
# Outline: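 Human umbilical vein endothelial cells co-cultured with peripheral blood mononuclear cells under LPS stimulation; E-selectin measured by ELISA 24 h after chemical dosing. Activity fitted bidirectionally against DMSO as negative control and baseline.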
# [7] = read-out: Interleukin-8 (IL8), CXCL8 (gene 3576); test: BSK_LPS_IL8: BioMAP Diversity Plus: LPS Assay for Interleukin-8 (IL8) Biomarker Activity (AID 2283078); conditions: primary human HUVEC with PBMC; actives raise or lower the signal
# Outline: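 Human umbilical vein endothelial cells co-cultured with PBMC were stimulated with LPS; IL-8 levels were measured by ELISA 24 h after chemical dosing. Activity was fitted bidirectionally against DMSO as negative control and baseline.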
# [8] = BSK_LPS_SRB: Viability Assessment in the BioMAP Diversity Plus: LPS Assay (AID 2283079); conditions: primary human HUVEC with PBMC;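 further: total protein by sulforhodamine B absorbance as a cytotoxicity measure; measured one day after compound addition; fitted in both directions against DMSO so loss or gain of signal counts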
# Outline: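 Human umbilical vein endothelial cells co-cultured with PBMC (LPS system) were dosed for 24 h. Total protein was stained with 0.1% sulforhodamine B after 10% TCA fixation, read at 560 nm, and fitted bidirectionally against DMSO baseline.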
# [9] = read-out: Interleukin-1 alpha (IL1a), IL1A (gene 3552); test: BSK_LPS_IL1a: BioMAP Diversity Plus: LPS Assay for Interleukin-1 alpha (IL1a) Biomarker Activity (AID 2283080); conditions: primary human HUVEC with PBMC; actives raise or lower the signal
# Outline: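 Human umbilical vein endothelial cells co-cultured with peripheral blood mononuclear cells were LPS-stimulated and exposed to test chemicals for 24 h. IL-1 alpha was quantified by ELISA, with bidirectional curve fitting against DMSO as the negative control and baseline.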
# [10] = read-out: C-C motif chemokine 2 (Homo sapiens) (UniProt P13500); test: BSK_KF3CT_MCP1: BioMAP Diversity Plus: KF3CT Assay for Monocyte Chemoattractant Protein 1 (MCP1/CCL2) Biomarker Activity (AID 2283073); conditions: primary human keratinocytes with fibroblasts; actives raise or lower the signal
# Outline: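 Human keratinocyte plus foreskin fibroblast primary co-culture exposed to chemical for 24 h. MCP-1 levels measured by ELISA. Bidirectional curve fitting relative to DMSO negative control as baseline.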
# Sequence of E-selectin (Homo sapiens) (P16581 whole entry, looked up): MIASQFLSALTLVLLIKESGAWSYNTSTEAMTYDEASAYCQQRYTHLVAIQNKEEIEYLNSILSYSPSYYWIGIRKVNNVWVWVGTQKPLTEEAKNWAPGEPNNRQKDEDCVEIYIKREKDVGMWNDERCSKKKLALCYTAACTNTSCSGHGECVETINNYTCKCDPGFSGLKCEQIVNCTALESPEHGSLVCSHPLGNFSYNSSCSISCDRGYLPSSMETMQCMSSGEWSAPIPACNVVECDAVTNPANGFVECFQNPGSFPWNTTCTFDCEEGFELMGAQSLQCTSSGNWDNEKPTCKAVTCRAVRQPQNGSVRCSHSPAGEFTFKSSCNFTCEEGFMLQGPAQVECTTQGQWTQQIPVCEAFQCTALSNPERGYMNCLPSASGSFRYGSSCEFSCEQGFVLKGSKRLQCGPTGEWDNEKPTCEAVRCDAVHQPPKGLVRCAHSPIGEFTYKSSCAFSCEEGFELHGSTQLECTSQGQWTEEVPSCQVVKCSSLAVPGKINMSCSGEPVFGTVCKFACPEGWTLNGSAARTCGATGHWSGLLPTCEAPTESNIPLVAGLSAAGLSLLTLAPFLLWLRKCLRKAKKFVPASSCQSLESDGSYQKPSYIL
smiles,measurement,setting,value
CCCCC=O,outcome,[1],inactive
same,outcome,[2],inactive
same,outcome,[3],inactive
same,outcome,[4],inactive
same,outcome,[5],inactive
same,outcome,[6],inactive
same,outcome,[7],inactive
same,outcome,[8],inactive
same,outcome,[9],inactive
O=C(NO)c1ccccc1,outcome,[1],inactive
same,outcome,[2],inactive
same,outcome,[3],inactive
same,outcome,[4],inactive
same,outcome,[5],inactive
same,outcome,[6],inactive
same,outcome,[7],inactive
same,outcome,[8],inactive
same,outcome,[9],inactive
CCCCC(CC)C(=O)OCCOCCOCCOCCOC(=O)C(CC)CCCC (configuration not stated),outcome,[1],inactive
same,outcome,[2],inactive
same,outcome,[3],inactive
same,outcome,[4],inactive
same,outcome,[5],inactive
same,outcome,[6],inactive
same,outcome,[7],inactive
same,outcome,[8],inactive
same,outcome,[9],inactive
CN(Cc1cnc2nc(N)nc(N)c2n1)c1ccc(C(=O)N[C@@H](CCC(=O)O)C(=O)O)cc1,outcome,[1],inactive
same,outcome,[2],inactive
same,outcome,[3],inactive
same,AC50,[4],4770 nM (active)
same,outcome,[4],inactive
same,outcome,[5],inactive
same,outcome,[6],inactive
same,outcome,[7],inactive
same,outcome,[8],inactive
same,outcome,[9],inactive
CN(C)c1ccc(C(=C2C=CC(=[N+](C)C)C=C2)c2ccccc2)cc1,AC50,[1],795 nM (active)
same,AC50,[2],194 nM (active)
same,AC50,[10],699 nM (active)
same,AC50,[3],20.7 nM (active)
same,AC50,[4],465 nM (active)
same,AC50,[5],13.3 nM (active)
same,AC50,[6],8.2 nM (active)
same,outcome,[7],inactive
same,AC50,[8],149 nM (active)
same,AC50,[9],9.44 nM (active)
O=C(CCCN1CCC(O)(c2ccc(Cl)cc2)CC1)c1ccc(F)cc1,outcome,[1],inactive
same,outcome,[2],inactive
same,outcome,[3],inactive
same,outcome,[4],inactive
same,outcome,[5],inactive
same,AC50,[6],1670 nM (active)
same,outcome,[7],inactive
same,outcome,[8],inactive
same,outcome,[9],inactive
CCC(C)c1ccccc1O (configuration not stated),outcome,[1],inactive
same,outcome,[2],inactive
same,outcome,[10],inactive
same,outcome,[3],inactive
same,outcome,[4],inactive
same,outcome,[5],inactive
same,outcome,[6],inactive
same,outcome,[7],inactive
same,outcome,[8],inactive
same,outcome,[9],inactive
C[C@]12CC[C@@H]3c4ccc(O)cc4CC[C@H]3[C@@H]1C[C@@H](O)[C@@H]2O,outcome,[1],inactive
same,outcome,[2],inactive
same,outcome,[3],inactive
same,outcome,[4],inactive
same,outcome,[5],inactive
same,outcome,[6],inactive
same,outcome,[7],inactive
same,outcome,[8],inactive
same,outcome,[9],inactive
O=C(NCc1ncc(C(F)(F)F)cc1Cl)c1c(Cl)cccc1Cl,outcome,[1],inactive
same,outcome,[2],inactive
same,outcome,[10],inactive
same,outcome,[3],inactive
same,outcome,[4],inactive
same,outcome,[5],inactive
same,outcome,[6],inactive
same,outcome,[7],inactive
same,outcome,[8],inactive
same,outcome,[9],inactive
Cc1ccc(C(=O)c2ccccc2)cc1,AC50,[1],30300 nM (active)
same,AC50,[2],30800 nM (active)
same,outcome,[3],inactive
same,outcome,[4],inactive
same,outcome,[5],inactive
same,outcome,[6],inactive
same,outcome,[7],inactive
same,outcome,[8],inactive
same,outcome,[9],inactive
O=C(c1ccccc1)c1ccccc1,outcome,[1],inactive
same,outcome,[2],inactive
same,outcome,[10],inactive
same,outcome,[3],inactive
same,outcome,[4],inactive
same,outcome,[5],inactive
same,outcome,[6],inactive
same,outcome,[7],inactive
same,outcome,[8],inactive
same,outcome,[9],inactive
CC[N+](CC)(CC)Cc1ccccc1,outcome,[1],inactive
same,outcome,[2],inactive
same,outcome,[3],inactive
same,outcome,[4],inactive
same,outcome,[5],inactive
same,outcome,[6],inactive
same,outcome,[7],inactive
same,outcome,[8],inactive
same,outcome,[9],inactive
Cc1cccc2c1ccc1ccccc12,outcome,[1],inactive
same,outcome,[2],inactive
same,outcome,[10],inactive
same,outcome,[3],inactive
same,outcome,[4],inactive
same,outcome,[5],inactive
same,outcome,[6],inactive
same,outcome,[7],inactive
same,outcome,[8],inactive
same,outcome,[9],inactive
C=CC(=C)CC/C=C(\C)CCC=C(C)C,outcome,[1],inactive
same,outcome,[2],inactive
same,outcome,[3],inactive
same,outcome,[4],inactive
same,outcome,[5],inactive
same,outcome,[6],inactive
same,outcome,[7],inactive
same,outcome,[8],inactive
same,outcome,[9],inactive
